High-throughput results (PubChem)
Rows were chosen to be rich in hits. Some 0.83% of all compounds tested hit in one or more screens of this group.
SRC3 inh: inhibitors of human steroid receptor coactivator 3 (SRC3); 0.17% of 360,000 active; inhibition, % at 3.6 µM; HEK293 GAL4-SRC3 luciferase reporter, luminescence;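 active = inhibition above a per-campaign cutoff, the mean of all compounds plus 3 SD, cut at about 60% in these data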;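 note: 0% = DMSO-treated cells and 100% = gossypol-treated cells at 36 µM; higher means less SRC3-driven luciferase light from the GAL4 reporter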
LRH-1 inv ag: NR5A2 inverse agonism in reporter assay; O00482; HEK293T StAR-luciferase reporter, LRH-1 transfected, 24 h; inhibition, % at 3.6 µM; 0.13% of 360,000 active; AID 602396;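 active = inhibition above the mean inhibition of all tested compounds plus 3 SD, cut at about 73% in these data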;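 note: 0% = DMSO wells and 100% = reporter-only cells lacking LRH-1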
SRC1 inh: inhibitors of human steroid receptor coactivator 1 (SRC1). inhibition, % at 3.6 µM. Q15788. 0.12% of 360,000 active. HEK293 GAL4-SRC1 luciferase reporter, luminescence. AID 588354;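 active = inhibition above the campaign mean plus 3 SD, with each screening campaign given its own cutoff, cut at about 60% in these data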;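 note: 0% = DMSO treated cells and 100% = gossypol at 36 µM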
Gli-Sufu block: Gli-Sufu pathway antagonism. Sufu-KO-LIGHT fibroblasts, Gli luciferase reporter luminescence. inhibition, % at 5 µM. 0.74% of 340,000 active. AID 588413;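 active = inhibition above about 55%, limit read from the data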;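 note: 0% = DMSO-treated cells and 100% = wells with medium but no cells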
NCOA2 inhibitor: human SRC2 (NCOA2) inhibition; 0.17% of 370,000 active; Q15596; HEK293 GAL4-SRC2 luciferase reporter, luminescence; inhibition, % at 9 µM;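 active = inhibition above the mean inhibition of all tested compounds plus 3 SD, set per campaign, cut at about 52% in these data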;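 note: 0% = DMSO treated cells and 100% = cells given Gossypol at 36 µM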
Starred values were filed as active, the others as inactive; x = no result shown.

SMILES	SRC3 inh	LRH-1 inv ag	SRC1 inh	Gli-Sufu block	NCOA2 inhibitor
Cc1c(N=Nc2c(-c3ccc([N+](=O)[O-])cc3)[nH]n(C(N)=S)c2=O)cccc1[N+](=O)[O-]	3	-10	1	68*	-20
CCN1CCS/C1=C/C=C/C1=[N+](CC)CCS1	28	67	52	82*	x
CNc1nc2cc([N+](=O)[O-])c([N+](=O)[O-])cc2nc1NC	46	7	10	84*	16
CCOC(=O)c1cc2sccc2n1CC(=O)N1CCc2ccccc21	67*	0	39	30	-3
COc1ccc(OC)c(S(=O)(=O)N2CCCC(C(=O)Nc3c(C)n(C)n(-c4ccccc4)c3=O)C2)c1 (stereo not drawn)	x	x	x	x	-10
Cc1cc(-n2c(C)cc(C(=O)CSc3ncnc4ccccc34)c2C)no1	36	41	25	73*	29
O=C(Nc1sc2c(c1C(=O)NCCCO)CCCC2)c1ccccc1	6	11	86*	8	-27
CSc1nnc(NC(=O)c2nc(S(=O)(=O)Cc3cccc(C)c3)ncc2Cl)s1	-17	14	-43	16	56*
O=C(O)CCCc1ccc2c(c1)CCc1ccccc1-2	19	-9	17	13	74*
CCCCOc1ccc(C(=O)NC2CCCCN(CC)C2=O)cc1 (stereo not drawn)	x	x	x	x	-46
C=CCN1[C@H](Cc2ccccc2)COc2cccc(N3CCCC3)c2S1(=O)=O	x	x	x	x	-5
CC(C)(C)c1ccc(-c2nnc(SCC(=O)Nc3ccc4cn[nH]c4c3)n2-c2ccc(Cl)cc2)cc1	x	x	x	x	-11
COc1ccc(N2CC(O)(c3ccc(OC(F)F)cc3)[N+]3=C2CCCC3)cc1 (stereo not drawn)	5	1	8	13	-44
CCOC(=O)[C@]12CCCCC/C=C\1N(CCc1ccc(Cl)cc1)C(=O)[C@H]2CC(=O)N1CCCC1	x	x	x	x	16
O=C(N/N=C/c1c(O)ccc2ccccc12)c1[nH]ncc1Br	67*	69	24	67*	5
Cc1ccc(S(=O)(=O)NCC2CCCO2)cc1 (stereo not drawn)	2	-3	-6	x	-53
O=C(COc1ccc(Cl)cc1Cl)Nc1ccccn1	59	51	63*	-31	82*
COC(=O)[C@]12C[C@H](CC(=O)NCc3cccc4ccccc34)C(=O)N(Cc3ccco3)C1=C[C@H](C1CCCC1)O[C@@H]2C	x	x	x	x	13
O[C@H](COc1cc(F)cc(F)c1)CN1CCC(C(O)(c2ccccc2)c2ccccc2)CC1	x	x	x	x	1
Cc1cc(/C=C(\C#N)C(=O)NCc2cccs2)c(C)[nH]1	-14	-14	1	-14	-18
COc1ccc(C(=O)NNC(=S)NC(=O)c2ccc(F)cc2)cc1Br	10	-7	-9	1	-26
Cc1ccc(S(=O)(=O)Nc2ccc3c(c2)CC(=O)N([C@H](C)CO)C[C@@H](C)[C@H](CN(C)S(=O)(=O)c2ccccc2)O3)cc1	0	-6	-31	-3	-13
CCOC(=O)/C(=C/c1ccc(OC(F)F)cc1)C1=Nn2c(nnc2-c2ccc(Cl)cc2)SC1	4	1	11	10	24
Cc1[nH]c2ccc(F)cc2c1CCN(Cc1ccncc1)C(=S)Nc1cccc(F)c1	-5	12	4	0	17
CC(=O)c1ccc(N2CCN(C(=O)C3CCN(S(=O)(=O)c4ccc5c(c4)CC(C)N5C(C)=O)CC3)CC2)cc1 (stereo not drawn)	-1	21	-6	27	1
SMILES	SRC3 inh	LRH-1 inv ag	SRC1 inh	Gli-Sufu block	NCOA2 inhibitor
COC(=O)[C@]12C[C@H](CC(=O)NCc3cccs3)C(=O)N(Cc3ccc(Cl)cc3Cl)C1=C[C@H](COCc1ccccc1)O[C@@H]2C	x	x	x	x	7
COC(=O)[C@]12C=CCN1[C@H](c1ccc(OC)c(OC)c1)c1c(c3ccccc3n1S(=O)(=O)c1ccc(C)cc1)C2	x	x	x	x	-29
COc1ccc2c(c1)CNC2CS(=O)(=O)NCC(C)C (stereo not drawn)	x	x	x	x	-3
CN(C)c1ccc(C=c2c3ccccc3n3c2c2c([n+]3C)CCCC2)cc1	79*	94*	69*	89*	-18
Cc1c(C(C)C)c(=O)n(-c2ccc(S(=O)(=O)N3CCOCC3)cc2)n1C	-1	6	-6	4	-73
C#CCNC(=O)C[C@@H]1C(=O)N(CC=C)/C2=C/CCCCC[C@]21C(=O)OCC	x	x	x	x	-30
Nc1cc2ccncc2c2ccccc12	60	66	67*	-8	40
CC(C)CNC(=O)OCc1cn(Cc2ccccc2Cl)nn1	x	x	x	x	2
COc1cc(N(C)C)ccc1C=c1c2ccccc2n2c1cc(-c1ccccc1)[n+]2C	63*	69	23	91*	-54
COc1ccc(NC(=O)C2(C)Cc3c(-c4cccc(C(F)(F)F)c4)ccnc3O2)cn1 (stereo not drawn)	5	-4	10	x	71*
CC1CCc2c(sc(NC(=O)CSc3ncn[nH]3)c2C#N)C1 (stereo not drawn)	53	47	44	33	82*
CCOC(=O)N1CCN(Cc2cc(Cl)c3cccnc3c2O)CC1	x	x	x	73*	19
CCCCCCCCCn1c2c(c(=N)c3c1CCC3)CCC2	81*	97*	71*	94*	x
Cc1ccc(C(=O)O/N=C(\N)c2ccccn2)c(Cl)c1	57	50	36	48	77*
O=c1oc2ccccc2cc1-c1ccc(O)cc1	-95	-45	-86	-59	-14
CCC(CO)[n+]1c(C)cc(/C=C2\Sc3ccccc3N2Cc2ccccc2)cc1C (stereo not drawn)	3	12	8	87*	-22
CCOC(=O)[C@]12CCCC=C1N(CCCOC)C(=O)[C@@H]2CC(=O)NCc1cccs1	x	x	x	x	0
Cc1ccc(NC(=O)CCN2CCCCC2)cc1	8	9	20	1	59*
Cc1ccc2[nH]c3c(c2c1)CCCC3NC(=O)CCl (stereo not drawn)	77*	89*	77*	28	x
c1ccc(-n2c(SCc3cccc4ccccc34)nnc2-c2ccccn2)cc1	x	x	x	x	6
COC(=O)c1cc2c(c3c4cc(OC)ccc4n(S(=O)(=O)c4ccc(C)cc4)c13)C(=O)N(Cc1ccccc1)C2	x	x	x	x	2
COc1ccc(NC(=O)C(Cl)=C(Cl)Cl)cn1	-10	-1	-22	6	23
Nc1ccc2oc(-c3cccc4ccccc34)nc2c1	-18	-13	3	3	55*
CCCc1ccc(C(=O)O/N=C(\N)c2ccccn2)cc1	47	45	55	49	59*
CCN1/C(=C/C(C)=C/c2sc3ccccc3[n+]2CC)Sc2ccccc21	70*	77*	39	90*	-8
SMILES	SRC3 inh	LRH-1 inv ag	SRC1 inh	Gli-Sufu block	NCOA2 inhibitor
COC(=O)[C@]12C[C@H](CC(=O)N3CCOCC3)C(=O)N(Cc3ccco3)C1=C[C@H](COCc1ccccc1)O[C@@H]2C	x	x	x	x	4
CCN(CC)c1ccc(/C=N/NC(=O)c2nnn(-c3nonc3N)c2C(C)C)c(O)c1	77*	26	51	92*	43
COc1ccc(C(=O)NCC(=O)OCc2c(Cl)cccc2Cl)cc1OC	66*	-8	-7	1	4
CCCCCCCCOC(=O)C[N+](C)(C)C/C=C(/C)Cl	4	-18	-9	42	19
ClC1=C(Cl)C(Cl)=C(Cl)C1=C/C=C/c1ccccc1	13	4	-4	79*	-3
COc1ccc(-c2cn[nH]c2-c2ccc(OC)cc2O)cc1	40	11	34	-14	52*
NC(=S)NN=Cc1nccc2c(C(F)(F)F)cccc12	91*	93*	87*	x	25
N#CCC[C@@H]1CC[C@]2(CCCN(Cc3ccc(Br)cc3)C2)O1	x	x	x	x	15
